Shiga toxin inh = A qHTS for Small Molecule Inhibitors of Shiga Toxin. Vero cells, Shiga toxin protein synthesis inhibition reporter. inhibition, % at 38.7 µM. 290,000 tested, 9.2% active. AID 2315, 2010; in the data active means inhibition mostly above about 28%, no sharp cut-off; inactive means mostly below about 43%; further: 0% is about no effect
CHX counter = Cycloheximide Counterscreen for Small Molecule Inhibitors of Shiga Toxin. 300,000 tested, 12% active. cell reporter, cycloheximide protein synthesis inhibition counterscreen. max response, %; in the data active means max response mostly above about 13%, no sharp cut-off; inactive means mostly below about 14%; further: read at 38.3 µM for the half of the compounds with a filed dose; 0% is about no effect
NS1 inh = qHTS Assay for Inhibitors of Influenza NS1 Protein Function; Potency, µM (titrated, usually from 46.1 µM), without a hit: at the top dose activity, positive = more growth; 270,000 tested, 0.4% active; calls by dose curve; further: potency means the concentration at half of the fitted maximal effect; actives are rising curves; nearly all actives have a fitted effect of over 50% in size
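Recovery from NS1-induced slow growth read by OD600 in budding yeast switched to galactose assay medium (pH 6.0, -URA) at 1:100 dilution. Compound 23 nl per well; the matching strain lacking NS1 serves as control.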
Pf growth 48h = Primary qHTS for delayed death inhibitors of the malarial parasite plastid, 48 hour incubation. P. falciparum luciferase growth in erythrocytes, 48 h. Potency, µM (doses to about 28.7 µM), for the others: at the highest dose activity change, negative = inhibition, actives largely listed as inhibitors. 310,000 tested, 5.9% active; further: potency means the concentration at half of the fitted maximal effect; on the % scale 0 is the no-effect control and ±100 the full control effect
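Compounds are pin-transferred into medium, infected erythrocytes (2% hematocrit, 0.1% parasitemia final) are added, and plates sit one parasite generation at 37 C in 5% CO2. Detection reagent is then added and luminescence measured.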
Pf growth 96h = Primary qHTS for delayed death inhibitors of the malarial parasite plastid, 96 hour incubation | P. falciparum luciferase reporter growth, 96 h | Potency, µM (series often up to 28.7 µM), for inactives: top-dose activity change, negative = inhibition, hits mostly inhibitors | 320,000 tested, 6.9% active | AID 504834, 2011; further: potency means the concentration at half of the fitted maximal effect; on the % scale 0 is the no-effect control and ±100 the full control effect
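Infected RBCs, 2% Hct / 0.05% parasitemia final; luciferase-reporter P. falciparum; cpd 96 h, 37 C, 5% CO2; luciferase detection reagent; luminescence.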
FBPA Giardia inh = qHTS Assay for Inhibitors of Fructose-1,6-bisphosphate Aldolase from Giardia Lamblia. purified Giardia FBPA. Potency, µM (series often up to 59.6 µM), inactives show top-dose activity, negative = inhibition, hits mostly inhibitors. 290,000 tested, 0.71% active; further: potency means the concentration at half of the fitted maximal effect; on the % scale 0 is the no-effect control and ±100 the full control effect; nearly all actives have a fitted effect of over 55% in size
Target sequence (A8B2U2 whole entry, looked up): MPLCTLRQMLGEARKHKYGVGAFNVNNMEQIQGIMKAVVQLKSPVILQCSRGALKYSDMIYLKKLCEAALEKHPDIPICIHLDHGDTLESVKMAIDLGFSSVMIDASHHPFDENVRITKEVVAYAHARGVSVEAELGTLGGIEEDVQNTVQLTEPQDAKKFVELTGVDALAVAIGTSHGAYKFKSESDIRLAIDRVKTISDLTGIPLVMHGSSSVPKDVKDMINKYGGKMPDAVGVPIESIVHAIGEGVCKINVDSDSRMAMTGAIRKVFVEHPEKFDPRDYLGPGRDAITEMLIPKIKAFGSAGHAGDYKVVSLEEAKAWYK
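Giardia FBPA (40 nM reagent) was preincubated 10 min at RT with compound (up to 57.5 uM final), then substrate plus GAPDH/TPI/NAD/arsenate coupling system with diaphorase/resazurin was added; resorufin fluorescence (525/598 nm) was read after 20 min.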
Starred values were filed as active, the others as inactive; ? = inconclusive; · = no result shown; + = active, no number; [ ] = another dose, or the depositor's remark. Shown are actives, neighbours in structure and some others; about 21% of the full set was active somewhere. Unless noted, the call rests on the fitted dose curve; in most records, active means well fitted curve in the direction sought with a large enough effect; inconclusive means small, poorly fitted or top-dose-only effect, or another doubt; inactive means no such curve, though single readings can be large; an effect the other way counts as inactive or inconclusive.

SMILES	Shiga toxin inh	CHX counter	NS1 inh	Pf growth 48h	Pf growth 96h	FBPA Giardia inh
Cc1ccc(OCCn2c(=O)sc3ccccc32)cc1	61*	45*	-6%	-2%	?	-6%
Cn1cccc1C(=O)NNC(=O)COc1ccccc1F	86*	33*	3%	140%	150%	-5%
O=C(Nc1ccc(Cl)cn1)c1ccc2c(Cl)c3c(nc2c1)CCC3	64*	35*	6%	114%	261%	2%
O=c1cnc2cnc(Oc3cccc(Cl)c3)nc2n1C[C@H]1CCCO1	·	·	·	·	·	5%
Cc1occc1C(=O)N1CCN(S(=O)(=O)c2ccccc2)CC1	26	7	8%	7%	?	·
Cc1cc(Br)ccc1NS(=O)(=O)c1c(C)[nH]c(=O)[nH]c1=O	-18	8	2%	2%	5.2µM*	11%
CNc1sc(C(=O)c2cccs2)c(N)c1-c1nc2ccccc2s1	176*	40*	0%	-19%	-14%	-12%
N#C/C(=C(\O)c1ccco1)c1ccccn1	70*	31*	-18%	39%	?	-10%
CNC(=O)COC(=O)c1ccccc1NC(=O)c1ccco1	19	1	1%	-2%	3%	10%
O=C(NCCCN1CCOCC1)c1cc(-c2ccc(Cl)s2)nc2ccccc12	·	·	·	17µM*	?	·
Cc1ccc(-c2nc3cc(NC(=O)C(C)C)ccc3o2)cc1C	95*	83*	-35%	10%	-24%	-5%
CC(=O)c1cccc(NC(=O)Cn2cnc(S(=O)(=O)N3CCOCC3)c2)c1	11	7	-6%	-4%	-9%	·
C/C(=N\NC(=O)c1nn(C)cc1Cl)c1ccncc1	46*	31*	21%	19%	7%	4%
Cc1ccccc1N1CC(=O)N(c2ccccc2C)CC1=O	-12	-6	-1%	·	-1%	5%
CC1CCCC(NCC(=O)Nc2ccc(C(N)=O)cc2)C1C (configuration not stated)	10	-1	·	-15%	3%	4%
COc1ccc2nc3ccccc3nc2c1	69*	40*	-36%	257%	138%	?
Cc1ccc(N(C(=O)c2csnn2)C(C(=O)NC2CCCCC2)c2ccccn2)cc1C (configuration not stated)	-7	-1	0%	-20%	-8%	-3%
CSCCC1NC(=O)N(CC(=O)Nc2ccc(-c3ccccc3)cc2)C1=O (configuration not stated)	66*	21*	-1%	54%	58%	0%
O=C(CCCNc1ccccc1)N/N=C/c1cccs1	-3	-4	-3%	-1%	17%	5%
COc1ccc(CNC(=O)c2cc(C3CC3)on2)cc1	81	25*	-11%	·	-16%	-3%
O=C(c1cc(-c2ccccc2)on1)N1CCN(c2ccccc2)CC1	-3	2	1%	126%	104%	-2%
S=c1[nH]c2ccccc2[nH]1	15	-4	9%	5%	-3%	-12%
COc1ccc(OC)c(NC2=NC3(CCCC3)N=C(N)N2)c1	13	2	-4%	-22%	·	0%
N/C(=N\OC(=O)c1ccc2c(c1)OCO2)c1ccncc1	44	35*	-1%	54%	-23%	2%
COC(=O)c1ccc(/C=C/c2c(-c3ccc(OC)cc3)oc3ccc(N4CCOCC4)cc23)cc1	17	10	?	?	3.7µM*	-5%
SMILES	Shiga toxin inh	CHX counter	NS1 inh	Pf growth 48h	Pf growth 96h	FBPA Giardia inh
O=C(CCC(=O)N1CCCC(Nc2ccccc2)C1)c1ccc(F)cc1 (configuration not stated)	1	-3	6%	2%	11%	4%
CCC(C)NC(=O)C1CCC(=O)N1CCc1ccccc1 (configuration not stated)	-6	-2	1%	-16%	93%	5%
CC(=O)c1cccc(NC(=O)c2cc(-c3ccc(C)cc3)on2)c1	+	30*	-4%	144%	65%	3%
CC(=O)c1ccc(N(CC(=O)NC2CCCCC2)C(=O)CNC(=O)c2ccco2)cc1	-5	-6	-2%	37%	20%	·
Cc1ccc(C(=O)Nc2ccc3c(c2)CCC3)cc1S(=O)(=O)N1CCOCC1	98*	34*	·	-17%[5.75 µM]	18%[5.75 µM]	-5%
CCN(CC)C(=O)c1sc2nc(-c3cccs3)cc(-c3cccs3)c2c1N	-13	-1	2%	4.1µM*	?	1%
COc1cc(/C=C2\C(=N)N3N=C(S(C)(=O)=O)SC3=NC2=O)ccc1OS(=O)(=O)c1ccc(C)cc1	20	24*	2%	-12%	?	17%
Nc1[nH]c(N=NC(=O)c2ccc(F)cc2)c2ccccc12	121*	91*	25%	-21%	?	-8%
Cn1c(C(=O)N2CCCc3ccccc32)cc2sccc21	32	26*	-34%	10%	·	13%
Cc1ccc(C(=O)O/N=C(\N)c2cccnc2)cc1[N+](=O)[O-]	18*	78*	-8%	-9%	-15%	-1%
CC(Sc1nnc(N)s1)C(=O)c1c(N)n(C)c(=O)n(C)c1=O (configuration not stated)	·	·	·	5%	4%	·
OCCNc1nc(Nc2ccccc2)nc(Nc2ccccc2)n1	-15	-1	1%	-4%	26%	3%
CN(C)c1ccc(S(=O)(=O)N2CCCCC2)cc1NC(=O)CCNC(=O)c1ccc(Cl)cc1	·	·	·	-11%	?	·
Cc1ccc(C(=O)Nc2ccc(N3CCN(C)CC3)nc2)cc1	41	32*	·	413%	?	4%
COc1ccc(NC(=O)COc2ccc(-c3nn(C)c(=O)c4ccccc34)cc2)cc1	-10	-2	4%	-5%	-27%	-4%
